Reference: the supplement of paper PMC6953052
“And” between values parts separate entries of the source, which are not always exact repeats. Equal values may be shown once. ± gives the standard deviation of the averaged measurements. Over roughly 1,700 compounds, “fraction of GFP-LC3-positive cells (≥5 vesicles/cell)” has its median near 0.43; the highest 2% begin near 0.81. What follows is part of a selection rich in the highest values, with near analogues and random picks from the rest.

Test system: CbCln3 Δex7/8/Δex7/8 GFP-LC3 cerebellar neuronal cells
Test: fraction of GFP-LC3-positive cells (≥5 vesicles/cell); higher = more autophagosome accumulation
Summary of the method: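 In 384-well plates at 2 × 10^3 cells per well, GFP-LC3-expressing wild-type or mutant CbCln3 cerebellar cells took ~50 nL of compound in DMSO by pin transfer, in duplicate, for 24 h at 33 °C. Staining with Hoechst 33342 and LysoTracker Red over the final 30 min preceded fixation in 3.2% PFA and imaging of three fields per well at 10×. CellProfiler then counted GFP-LC3 vesicles in each cell, and out-of-focus images were dropped before the fraction of cells with 5 or more vesicles was averaged over duplicates.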

Row | SMILES | fraction of GFP-LC3-positive cells
1 | Cl.Clc1ccccc1CN1CCc2sccc2C1 [Ticlopidine hydrochloride] | 0.403
2 | CN[C@H]1CC[C@@H](c2ccc(Cl)c(Cl)c2)c2ccccc21 [Sertraline] | 0.311
3 | Oc1ccc(-c2nc(-c3ccc(F)cc3)c(-c3ccncc3)[nH]2)cc1 | 0.524 and 0.566
4 | N=C(N)NCCC[C@H](NC(=O)[C@@H]1CCCN1C(=O)[C@H](N)Cc1ccccc1)C(=O)CCl | 0.502
5 | CSCC[C@@H](C=O)NC(=O)[C@H](CC(C)C)NC(=O)[C@H](CC(C)C)NC(C)=O | 0.448
6 | CC(=O)N[C@@H](CC(C)C)C(=O)N[C@@H](CC(C)C)C(=O)N[C@H](C=O)CCCNC(=N)N [Leupeptin] | 0.392
7 | CCCC[C@@H](C=O)NC(=O)[C@H](CC(C)C)NC(=O)[C@H](CC(C)C)NC(C)=O | 0.93
8 | CCOC(=O)/N=c1/c[n+](N2CCOCC2)[n-]o1 [Molsidomine] | 0.473
9 | CCC[C@@H]1C[C@@H](C(=O)N[C@@H]([C@H]2O[C@H](SC)[C@H](O)[C@@H](O)[C@@H]2O)[C@@H](C)O)N(C)C1.Cl [Lincomycin hydrochloride] | 0.505
10 | CS(=O)(=O)c1ccc([C@@H](O)[C@@H](CF)NC(=O)C(Cl)Cl)cc1 [Florfenicol] | 0.355
11 | CN(C)c1ccc(/C=C2\C(=O)Nc3ccccc32)cc1 | 0.441 and 0.394
12 | COC(=O)Nc1nc2cc(C(=O)c3ccccc3)ccc2[nH]1 [Mebendazole] | 0.9
13 | COC(=O)Nc1nc2cc(C(=O)c3cccs3)ccc2[nH]1 [nocodazole] | 0.612
14 | O=C(O)c1ccc2nc(-c3ccccc3)c(-c3ccccc3)nc2c1 | 0.507
15 | CC(C(=O)O)c1ccc(C(=O)c2cccs2)cc1 (stereo unspecified) [Suprofen] | 0.46
16 | CC(C(=O)O)c1cccc(C(=O)c2ccccc2)c1 (stereo unspecified) [Ketoprofen] | 0.499
17 | COC(=O)Nc1nc2cc(C(=O)c3cccs3)ccc2[nH]1 [Nocodazole] | 0.916
18 | Cc1cc(C2CCCCC2)n(O)c(=O)c1.NCCO [Ciclopirox ethanolamine] | 0.809
19 | Cc1cc(=O)n(-c2ccccc2)n1C [Antipyrine] | 0.36
20 | CC(C)COCC(CN(Cc1ccccc1)c1ccccc1)N1CCCC1 (stereo unspecified) | 0.621
21 | CCCCC[C@H](O)/C=C/C=C\C/C=C\C/C=C\CCCC(=O)O | 0.405 ± 0.089
